The record followed here is PMC7862700, “An all-to-all approach to the identification of sequence-specific readers for epigenetic DNA modifications on cytosine”.

What all share (assay): DAPPL (digital affinity profiling via proximity ligation, sequencing); 10 mM Tris-HCl pH 7.5, 50 mM NaCl, 1 mM DTT, 4% glycerol, room temperature, 30 min; GST-TFs on glutathione beads, 16-mer random dsDNA library, 0.1% formaldehyde crosslink after washing; high values mean tight binding
One test deals with T1, FLI1 (Homo sapiens, UniProt Q01543 1-452).
T1 sequence: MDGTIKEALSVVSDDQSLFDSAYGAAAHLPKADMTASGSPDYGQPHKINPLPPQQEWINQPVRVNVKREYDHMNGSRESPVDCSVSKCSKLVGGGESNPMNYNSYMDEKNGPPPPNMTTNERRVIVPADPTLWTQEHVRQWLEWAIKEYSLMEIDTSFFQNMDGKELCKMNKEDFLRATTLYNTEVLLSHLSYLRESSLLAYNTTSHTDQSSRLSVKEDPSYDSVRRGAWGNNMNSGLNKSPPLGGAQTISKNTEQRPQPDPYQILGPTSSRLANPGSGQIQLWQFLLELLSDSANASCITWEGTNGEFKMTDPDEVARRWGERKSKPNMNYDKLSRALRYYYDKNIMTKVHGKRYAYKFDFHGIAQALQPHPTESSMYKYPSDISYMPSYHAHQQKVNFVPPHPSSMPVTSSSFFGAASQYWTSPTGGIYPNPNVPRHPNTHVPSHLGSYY
To be noted: protein: recombinant; tags: N-terminal GST; dsDNA, one strand shown. Summed up: (§1)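 Each value of binding signal is a hexamer's read frequency for a factor divided by the same hexamer's frequency in the tag-only sample. Barcoded, bead-captured GST fusions of human transcription factors made in yeast were pooled with that sample and incubated with 200 nmole of a random double-stranded 16-mer DNA library in Tris/NaCl/DTT/glycerol buffer at room temperature for 30 min. Washing, 0.1% formaldehyde crosslinking, proximity ligation, PCR and Illumina NextSeq500 sequencing followed.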

A further test addresses T2, ELK1 (Homo sapiens, UniProt P19419 1-428).
T2 sequence: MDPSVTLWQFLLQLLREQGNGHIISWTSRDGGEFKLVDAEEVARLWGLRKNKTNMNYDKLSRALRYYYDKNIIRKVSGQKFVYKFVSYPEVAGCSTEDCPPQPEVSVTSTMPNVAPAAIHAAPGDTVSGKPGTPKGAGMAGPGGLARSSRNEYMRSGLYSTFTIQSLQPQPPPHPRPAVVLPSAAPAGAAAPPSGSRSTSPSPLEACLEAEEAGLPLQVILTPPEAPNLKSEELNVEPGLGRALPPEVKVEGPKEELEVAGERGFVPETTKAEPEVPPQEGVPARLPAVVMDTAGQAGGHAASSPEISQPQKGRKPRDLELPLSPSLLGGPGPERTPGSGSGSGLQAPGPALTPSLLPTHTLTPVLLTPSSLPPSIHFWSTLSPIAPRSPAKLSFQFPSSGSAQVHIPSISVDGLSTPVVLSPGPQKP
To be noted: protein: recombinant; tags: N-terminal GST; dsDNA, one strand shown. A digest of the protocol: as §1

The next test concerns the target T3, GABPA (Homo sapiens, UniProt Q06546 1-454).
T3 sequence: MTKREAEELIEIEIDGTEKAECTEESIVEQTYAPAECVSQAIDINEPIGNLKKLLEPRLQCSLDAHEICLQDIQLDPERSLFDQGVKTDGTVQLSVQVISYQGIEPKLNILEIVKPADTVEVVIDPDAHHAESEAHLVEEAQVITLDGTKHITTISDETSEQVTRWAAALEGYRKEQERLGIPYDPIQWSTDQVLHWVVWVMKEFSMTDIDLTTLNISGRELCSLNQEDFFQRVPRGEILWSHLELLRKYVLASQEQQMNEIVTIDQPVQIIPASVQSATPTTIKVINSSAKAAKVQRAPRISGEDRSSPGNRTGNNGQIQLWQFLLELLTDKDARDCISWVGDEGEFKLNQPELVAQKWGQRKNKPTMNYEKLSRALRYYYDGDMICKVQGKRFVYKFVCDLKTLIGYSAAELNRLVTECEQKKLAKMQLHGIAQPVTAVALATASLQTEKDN
To be noted: protein: recombinant; tags: N-terminal GST; dsDNA, one strand shown. Summed up:
as §1

The target in a further test is T4, ERG (Homo sapiens, UniProt P11308 1-479).
T4 sequence: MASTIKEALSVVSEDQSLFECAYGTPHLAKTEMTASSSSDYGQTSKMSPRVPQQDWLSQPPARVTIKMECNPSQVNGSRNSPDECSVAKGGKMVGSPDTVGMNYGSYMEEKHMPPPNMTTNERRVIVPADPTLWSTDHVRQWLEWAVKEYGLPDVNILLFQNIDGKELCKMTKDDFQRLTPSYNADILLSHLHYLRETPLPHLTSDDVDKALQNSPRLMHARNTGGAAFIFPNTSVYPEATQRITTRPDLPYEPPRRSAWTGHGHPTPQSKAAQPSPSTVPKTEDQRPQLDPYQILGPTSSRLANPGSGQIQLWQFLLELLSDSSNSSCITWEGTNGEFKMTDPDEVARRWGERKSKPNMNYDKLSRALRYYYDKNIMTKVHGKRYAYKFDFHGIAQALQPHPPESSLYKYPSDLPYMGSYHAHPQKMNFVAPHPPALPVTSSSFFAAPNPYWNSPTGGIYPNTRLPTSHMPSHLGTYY
The settings on record: protein: recombinant; tags: N-terminal GST; dsDNA, one strand shown. A digest of the protocol:
as §1

For another test, the target named is ELF1 (Homo sapiens, UniProt P32519 1-619). To be noted: protein: recombinant; tags: N-terminal GST; dsDNA, one strand shown. A digest of the protocol:
as §1

For another test, the target named is T5, EHF (Homo sapiens, UniProt Q9NZC4 1-300).
T5 sequence: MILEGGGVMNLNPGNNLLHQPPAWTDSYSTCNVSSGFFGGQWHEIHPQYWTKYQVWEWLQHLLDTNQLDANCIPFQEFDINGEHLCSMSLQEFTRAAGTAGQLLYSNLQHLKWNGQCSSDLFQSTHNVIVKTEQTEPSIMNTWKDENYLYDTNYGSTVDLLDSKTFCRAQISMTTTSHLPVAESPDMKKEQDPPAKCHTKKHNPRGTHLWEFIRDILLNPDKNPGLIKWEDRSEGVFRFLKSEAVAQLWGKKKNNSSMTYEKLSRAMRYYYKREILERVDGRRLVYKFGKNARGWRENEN
To be noted: protein: recombinant; tags: N-terminal GST; dsDNA, one strand shown. Summed up:
as §1

A further test addresses SPI1 (Homo sapiens, UniProt P17947 1-270). To be noted: protein: recombinant; tags: N-terminal GST; dsDNA, one strand shown. A digest of the protocol:
as §1

A further test deals with SPIB (Homo sapiens, UniProt Q01892 1-262). To be noted: protein: recombinant; tags: N-terminal GST; dsDNA, one strand shown. A digest of the protocol: as §1
Chain of SPIB (Q01892 whole entry): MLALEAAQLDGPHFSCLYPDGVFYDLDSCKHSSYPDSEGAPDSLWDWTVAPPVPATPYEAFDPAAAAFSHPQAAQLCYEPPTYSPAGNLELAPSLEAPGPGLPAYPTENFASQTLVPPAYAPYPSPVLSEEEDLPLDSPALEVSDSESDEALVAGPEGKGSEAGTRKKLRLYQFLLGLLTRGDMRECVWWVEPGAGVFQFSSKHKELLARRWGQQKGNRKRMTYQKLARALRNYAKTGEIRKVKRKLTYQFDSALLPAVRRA
The next test has as its target T6, ELK3 (Homo sapiens, UniProt P41970 1-407).
T6 sequence: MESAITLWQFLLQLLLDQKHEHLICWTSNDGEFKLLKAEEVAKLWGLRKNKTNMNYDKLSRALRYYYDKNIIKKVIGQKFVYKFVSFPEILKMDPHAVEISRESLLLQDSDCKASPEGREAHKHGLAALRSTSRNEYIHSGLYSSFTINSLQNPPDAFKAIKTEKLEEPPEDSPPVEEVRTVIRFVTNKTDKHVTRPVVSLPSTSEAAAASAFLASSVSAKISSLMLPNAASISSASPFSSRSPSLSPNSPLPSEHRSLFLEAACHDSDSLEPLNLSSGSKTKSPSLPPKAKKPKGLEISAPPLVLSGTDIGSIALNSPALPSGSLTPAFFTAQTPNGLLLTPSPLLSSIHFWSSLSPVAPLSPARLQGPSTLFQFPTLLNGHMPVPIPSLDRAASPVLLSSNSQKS
To be noted: protein: recombinant; tags: N-terminal GST; dsDNA, one strand shown. A digest of the protocol:
as §1

The next test addresses ETV5 (Homo sapiens, UniProt P41161 1-510). The settings on record: protein: recombinant; tags: N-terminal GST; dsDNA, one strand shown. Summed up: as §1
In a further test the target is HSF1 (Homo sapiens, UniProt Q00613 1-529). To be noted: protein: recombinant; tags: N-terminal GST; chain copies: 3; dsDNA, one strand shown. Summed up:
as §1

The target of another test is ELF4 (Homo sapiens, UniProt Q99607 1-663). To be noted: protein: recombinant; tags: N-terminal GST; dsDNA, one strand shown. A digest of the protocol: as §1
Chain of ELF4 (Q99607 whole entry): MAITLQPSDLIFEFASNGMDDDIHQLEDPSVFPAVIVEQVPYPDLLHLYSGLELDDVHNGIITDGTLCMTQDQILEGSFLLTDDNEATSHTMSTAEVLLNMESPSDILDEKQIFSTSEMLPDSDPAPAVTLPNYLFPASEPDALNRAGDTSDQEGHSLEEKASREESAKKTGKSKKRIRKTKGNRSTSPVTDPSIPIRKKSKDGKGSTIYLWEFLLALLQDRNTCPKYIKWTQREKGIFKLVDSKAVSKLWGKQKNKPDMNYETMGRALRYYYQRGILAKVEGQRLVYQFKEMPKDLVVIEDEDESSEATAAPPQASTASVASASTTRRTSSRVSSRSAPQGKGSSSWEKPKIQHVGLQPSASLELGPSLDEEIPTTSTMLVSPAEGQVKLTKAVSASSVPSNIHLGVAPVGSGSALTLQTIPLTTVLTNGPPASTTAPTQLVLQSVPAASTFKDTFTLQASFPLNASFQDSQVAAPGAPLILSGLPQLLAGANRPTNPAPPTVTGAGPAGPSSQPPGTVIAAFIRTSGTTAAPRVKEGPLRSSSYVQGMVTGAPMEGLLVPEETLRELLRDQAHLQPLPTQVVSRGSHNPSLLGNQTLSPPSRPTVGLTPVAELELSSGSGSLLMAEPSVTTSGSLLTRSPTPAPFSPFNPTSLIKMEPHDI
The target of the next test is T7, ELK4 (Homo sapiens, UniProt P28324-2 1-405).
T7 sequence: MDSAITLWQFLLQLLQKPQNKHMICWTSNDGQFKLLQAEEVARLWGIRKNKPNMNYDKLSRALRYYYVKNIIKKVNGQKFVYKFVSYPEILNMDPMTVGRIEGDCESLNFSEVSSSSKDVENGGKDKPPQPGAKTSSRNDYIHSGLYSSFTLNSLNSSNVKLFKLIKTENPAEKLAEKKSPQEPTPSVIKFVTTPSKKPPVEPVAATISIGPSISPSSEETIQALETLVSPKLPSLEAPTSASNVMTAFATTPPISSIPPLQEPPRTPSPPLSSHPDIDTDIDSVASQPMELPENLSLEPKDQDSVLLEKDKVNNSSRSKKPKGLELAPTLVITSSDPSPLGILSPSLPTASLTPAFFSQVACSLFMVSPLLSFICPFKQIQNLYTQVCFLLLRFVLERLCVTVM
The settings on record: protein: recombinant; tags: N-terminal GST; dsDNA, one strand shown. Summed up: as §1

The target in a further test is T8, ETV2 (Homo sapiens, UniProt O00321 1-342).
T8 sequence: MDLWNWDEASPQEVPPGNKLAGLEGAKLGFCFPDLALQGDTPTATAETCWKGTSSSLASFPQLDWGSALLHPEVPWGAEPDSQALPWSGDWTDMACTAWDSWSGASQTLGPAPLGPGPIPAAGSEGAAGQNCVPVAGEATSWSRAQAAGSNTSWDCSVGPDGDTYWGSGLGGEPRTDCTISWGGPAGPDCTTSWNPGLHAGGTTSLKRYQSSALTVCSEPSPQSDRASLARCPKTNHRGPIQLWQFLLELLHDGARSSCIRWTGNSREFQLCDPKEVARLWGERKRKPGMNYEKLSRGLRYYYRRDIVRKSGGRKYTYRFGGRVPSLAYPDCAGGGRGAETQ
The settings on record: protein: recombinant; tags: N-terminal GST; dsDNA, one strand shown. A digest of the protocol: as §1

For another test, the target named is T9, ELF3 (Homo sapiens, UniProt P78545 1-371).
T9 sequence: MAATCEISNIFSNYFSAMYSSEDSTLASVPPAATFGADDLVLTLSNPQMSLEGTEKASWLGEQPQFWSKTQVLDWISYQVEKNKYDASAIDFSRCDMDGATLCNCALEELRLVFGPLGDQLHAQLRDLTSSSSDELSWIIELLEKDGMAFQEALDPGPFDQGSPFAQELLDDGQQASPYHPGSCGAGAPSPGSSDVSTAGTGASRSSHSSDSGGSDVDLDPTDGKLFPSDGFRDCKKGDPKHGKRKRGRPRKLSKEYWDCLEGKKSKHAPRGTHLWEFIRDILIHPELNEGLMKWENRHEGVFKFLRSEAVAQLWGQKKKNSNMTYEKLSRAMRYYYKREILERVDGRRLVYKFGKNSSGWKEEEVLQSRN
The settings on record: protein: recombinant; tags: N-terminal GST; dsDNA, one strand shown. A digest of the protocol:
as §1

The target in a further test is CRX (Homo sapiens, UniProt O43186 1-299). The settings on record: protein: recombinant; tags: N-terminal GST; dsDNA, one strand shown. A digest of the protocol:
as §1

A further test has as its target ETV1 (Homo sapiens, UniProt P50549 1-477). The settings on record: protein: recombinant; tags: N-terminal GST; dsDNA, one strand shown. A digest of the protocol:
as §1

Chain of ETV5 (P41161 whole entry): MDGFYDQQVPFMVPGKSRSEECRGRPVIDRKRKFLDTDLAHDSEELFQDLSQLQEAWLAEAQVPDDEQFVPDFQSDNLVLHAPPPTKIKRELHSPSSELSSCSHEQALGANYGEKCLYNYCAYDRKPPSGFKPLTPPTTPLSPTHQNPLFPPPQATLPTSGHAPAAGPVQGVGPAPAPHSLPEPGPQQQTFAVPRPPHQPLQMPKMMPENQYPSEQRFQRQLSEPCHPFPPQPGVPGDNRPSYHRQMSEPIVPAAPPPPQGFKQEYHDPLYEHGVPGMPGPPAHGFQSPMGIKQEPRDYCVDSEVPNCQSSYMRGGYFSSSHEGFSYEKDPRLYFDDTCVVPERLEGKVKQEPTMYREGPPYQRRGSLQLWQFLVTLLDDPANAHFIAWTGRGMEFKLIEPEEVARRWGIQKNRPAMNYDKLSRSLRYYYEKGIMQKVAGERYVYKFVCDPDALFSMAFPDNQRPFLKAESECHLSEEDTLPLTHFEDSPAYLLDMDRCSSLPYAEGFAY
Chain of HSF1 (Q00613 whole entry): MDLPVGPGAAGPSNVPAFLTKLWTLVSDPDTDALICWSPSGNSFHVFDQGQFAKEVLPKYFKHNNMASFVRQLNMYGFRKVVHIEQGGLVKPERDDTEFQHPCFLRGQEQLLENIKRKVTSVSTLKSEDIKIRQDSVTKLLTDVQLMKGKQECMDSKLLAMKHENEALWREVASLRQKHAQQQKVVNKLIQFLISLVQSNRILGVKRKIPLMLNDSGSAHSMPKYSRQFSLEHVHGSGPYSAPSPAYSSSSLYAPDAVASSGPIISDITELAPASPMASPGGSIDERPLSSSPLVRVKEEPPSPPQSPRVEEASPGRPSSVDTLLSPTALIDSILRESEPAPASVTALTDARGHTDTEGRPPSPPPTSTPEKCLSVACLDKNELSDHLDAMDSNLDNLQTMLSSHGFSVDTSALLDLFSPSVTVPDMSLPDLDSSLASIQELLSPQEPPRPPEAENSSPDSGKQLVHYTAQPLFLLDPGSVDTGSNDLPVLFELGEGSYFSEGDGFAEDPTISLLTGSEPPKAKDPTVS
Chain of CRX (O43186 whole entry): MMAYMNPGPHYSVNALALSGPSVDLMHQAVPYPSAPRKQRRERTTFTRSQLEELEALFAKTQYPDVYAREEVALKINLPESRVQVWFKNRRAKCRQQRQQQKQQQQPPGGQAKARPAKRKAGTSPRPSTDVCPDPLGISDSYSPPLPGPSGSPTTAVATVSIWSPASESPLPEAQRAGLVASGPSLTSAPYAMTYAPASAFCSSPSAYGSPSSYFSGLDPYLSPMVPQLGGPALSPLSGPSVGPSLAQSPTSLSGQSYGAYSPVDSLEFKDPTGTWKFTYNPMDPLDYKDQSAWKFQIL
Chain of ETV1 (P50549 whole entry): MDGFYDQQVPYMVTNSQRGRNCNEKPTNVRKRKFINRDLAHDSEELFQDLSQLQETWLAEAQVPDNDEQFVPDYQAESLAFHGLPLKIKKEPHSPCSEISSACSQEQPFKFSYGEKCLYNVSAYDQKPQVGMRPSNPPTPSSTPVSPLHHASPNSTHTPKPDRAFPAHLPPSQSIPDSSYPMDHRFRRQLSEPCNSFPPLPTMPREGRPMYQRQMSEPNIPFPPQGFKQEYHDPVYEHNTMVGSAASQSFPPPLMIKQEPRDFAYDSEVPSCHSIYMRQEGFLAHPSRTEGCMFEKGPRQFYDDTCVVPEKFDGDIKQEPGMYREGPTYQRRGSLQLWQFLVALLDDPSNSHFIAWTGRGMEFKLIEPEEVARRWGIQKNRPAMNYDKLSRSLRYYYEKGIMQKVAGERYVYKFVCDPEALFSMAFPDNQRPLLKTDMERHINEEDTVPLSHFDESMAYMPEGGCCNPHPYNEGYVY
Chain of ELF1 (P32519 whole entry): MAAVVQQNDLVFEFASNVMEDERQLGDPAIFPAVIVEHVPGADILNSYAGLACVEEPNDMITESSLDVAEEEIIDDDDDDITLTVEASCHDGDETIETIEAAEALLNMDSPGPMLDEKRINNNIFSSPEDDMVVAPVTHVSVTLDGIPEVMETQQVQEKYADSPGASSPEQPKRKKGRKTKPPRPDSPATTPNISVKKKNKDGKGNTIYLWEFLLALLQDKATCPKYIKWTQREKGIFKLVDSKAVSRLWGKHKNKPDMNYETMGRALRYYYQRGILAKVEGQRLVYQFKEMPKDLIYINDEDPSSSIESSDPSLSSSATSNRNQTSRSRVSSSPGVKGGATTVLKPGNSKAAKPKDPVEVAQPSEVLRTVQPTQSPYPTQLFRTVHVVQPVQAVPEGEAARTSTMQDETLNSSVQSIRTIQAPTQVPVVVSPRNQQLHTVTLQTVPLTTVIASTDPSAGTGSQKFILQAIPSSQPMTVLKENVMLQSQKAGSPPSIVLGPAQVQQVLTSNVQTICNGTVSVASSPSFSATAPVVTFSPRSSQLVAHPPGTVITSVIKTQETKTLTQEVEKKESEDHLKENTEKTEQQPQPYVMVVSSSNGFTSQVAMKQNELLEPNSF

For the sequence TTAGGT, the binding signal with FLI1 is 1.11 fold enrichment (6-mer frequency, TF over GST control); in the test with ELK1 it was 1.12 fold enrichment (6-mer frequency, TF over GST control); in the test with GABPA, 1.2 fold enrichment (6-mer frequency, TF over GST control); with ERG, 1.08 fold enrichment (6-mer frequency, TF over GST control); with ELF1 it was 1.03 fold enrichment (6-mer frequency, TF over GST control); with EHF, 1.1 fold enrichment (6-mer frequency, TF over GST control). The binding signal with SPI1 is 1.02 fold enrichment (6-mer frequency, TF over GST control); with SPIB, 1.12 fold enrichment (6-mer frequency, TF over GST control); with ELK3, 1.17 fold enrichment (6-mer frequency, TF over GST control); in the test with ETV5 it was 1.12 fold enrichment (6-mer frequency, TF over GST control); with HSF1 it was 1.28 fold enrichment (6-mer frequency, TF over GST control); in the test with ELF4, 1.08 fold enrichment (6-mer frequency, TF over GST control). In addition, the binding signal was 1.26 fold enrichment (6-mer frequency, TF over GST control) with ELK4; 1 fold enrichment (6-mer frequency, TF over GST control) with ETV2; 1.15 fold enrichment (6-mer frequency, TF over GST control) with ELF3; 1.82 fold enrichment (6-mer frequency, TF over GST control) with CRX; 1.04 fold enrichment (6-mer frequency, TF over GST control) in the test with ETV1.
